Inconclusive results are not listed. Calls of active or inactive are those of the source. The calls were made as follows, unless noted: active = hit-call score of the fitted dose curve at least 0.9, where 1 is the maximum; inconclusive = response in the unintended direction; inactive = score below 0.9.

The test system of assay [1] is Thyroperoxidase (TPO), gene 54314. As to the kind of experiment: CCTE_Simmons_AUR_rTPO: CCTE's Amplex UltraRed Assay for Thyroperoxidase (TPO) Inhibition, Simmons Lab (AID 2283662).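 Also: potency for loss of signal meaning inhibition of peroxidase activity.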 Summed up:
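Cell-free peroxidase activity assay using rat thyroid gland microsomes with excess H2O2 (300 uM) and 25 uM Amplex UltraRed. Compounds tested from 5 nM to 87.5 uM; fluorescence measured after 30 min at 37C, analysed relative to DMSO baseline.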

A short description of assay [2]: CCTE_Simmons_CellTiterGLO_HEK293T: Viability Assessment in CCTE's Assays for Thyroperoxidase (TPO) Inhibition, Simmons Lab (AID 2283665). An outline of the steps: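 ATP depletion measured in HEK293T cells after 24 h dosing (8 concentrations, 5 nM–87.5 uM final; DMSO 0.5%) using CellTiter-Glo luminescence; curves fit for loss of signal against DMSO baseline.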
(In ATP-based viability assays light output follows the ATP content of the culture.)

Assay [3] addresses Luciferin 4-monooxygenase (Photinus pyralis) (UniProt P08659). In words: CCTE_Simmons_QuantiLum_inhib_2: CCTE's Firefly Luciferase Inhibition Assay, Simmons Lab (AID 2283767).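 As to AC50: potency for inhibitors that lower luciferase luminescence relative to DMSO.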 Summed up:
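Eight-point titrations of each chemical, 5 nM–87.5 uM final in 0.5% DMSO, were run in three biological replicates against recombinant luciferase for 30 min at 37C. Bioluminescence signal loss, read on reagent injection, gave the inhibition endpoint.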

Assay [4] addresses Nucleoli Translocation, AR (gene 367) (UniProt P10275). In words: UPITT_HCI_U2OS_AR_TIF2_Nucleoli_Antagonist: University of Pittsburgh U2OS Androgen Receptor-Transcriptional Intermediary Factor 2 (AR-TIF2) Antagonism High Content Imaging Assay for Nucleoli Translocation (AID 2283997). Summed up:
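Antagonism is read as loss of nucleolar AR-RFP signal relative to DHT, imaged in U2OS cells also carrying GFP-TIF2. Compounds screened at 20 uM final, 0.2% DMSO; primary actives retested in triplicate.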

For assay [5], the target named is Nuclear receptor subfamily 1 group I member 2 (Homo sapiens) (UniProt O75469). As to the kind of experiment: NVS_NR_hPXR: NovaScreen (NVS) Nuclear Receptor Binding Assay for human Pregnane X Receptor (PXR) (AID 2283365).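 Also: a drop in FRET signal versus DMSO baseline means the compound binds.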 An outline of the steps:
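Read-out: TR-FRET, human PXR, 2 h post-dosing, cell-free. Loss of signal vs DMSO taken as binding activity; 25 uM primary, concentration series secondary.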

Assay [6] deals with human Ephrin type-A Receptor 1 (EphA1), EPHA1 (gene 2041) (UniProt P21709). In words: NVS_ENZ_hEphA1: NovaScreen (NVS) Enzymatic Assay for human Ephrin type-A Receptor 1 (EphA1) (AID 2283158).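 Also: activity is signal loss versus DMSO meaning EphA1 kinase inhibition.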 An outline of the steps:
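Here the EphA1 protein is recombinant and the substrate fluorescent, with electrophoretic separation before fluorescence detection at 1 hour. Signal loss against DMSO defines activity; plate controls included; follow-up concentration series reach 50 uM.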

Assay [7] concerns the target human Phosphodiesterase 10 (PDE10), PDE10A (gene 10846) (UniProt Q9Y233). In words: NVS_ENZ_hPDE10: NovaScreen (NVS) Enzymatic Assay for human Phosphodiesterase 10 (PDE10) (AID 2283195). An outline of the steps: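 Fluorescence readout after mobility-shift separation of substrate and product, 1 h reaction with recombinant human enzyme. Single-concentration duplicates at 25 uM, then concentration-response up to 50 uM for chemicals reaching threshold; DMSO baseline.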

Assay [8] can be described thus: CEETOX_H295R_OHPREG: CeeTox H295R High-throughput Steroidogenesis Assay for OH-Pregnenolone (OHPREG) (AID 2283434; active = hit-call score of the fitted dose curve at least 0.9, where 1 is the maximum; inactive = score below 0.9). Particulars: actives raise or lower the signal. An outline of the steps:
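Secreted 17alpha-hydroxypregnenolone measured by HPLC-MS/MS after liquid-liquid extraction. Human adrenal H295R cells received 48 h forskolin (10 uM) stimulation before 48 h chemical exposure at 0.1% final DMSO; MTT viability in same wells; bidirectional fit against DMSO.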

For assay [9], the system named is Sodium/Iodide Symporter (NIS), SLC5A5 (gene 6528). In words: CPHEA_Stoker_NIS_Inhibition_RAIU: CPHEA's Radioactive Iodide Uptake (RAIU) Assay for Sodium/Iodide Symporter (NIS) Inhibition, Stoker and Laws Labs (AID 2283841). An outline of the steps: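 Iodide uptake through human NIS is measured in an engineered HEK293T line. Cells take up 125I (329pM final) for 2 hours at room temperature alongside chemicals at 0.001–100uM. Retained radioactivity is counted, and the signal is expressed against DMSO controls.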

The nature of assay [10]: CPHEA_Stoker_NIS_Cytotoxicity: Cytotoxicity Assessment for CPHEA's Radioactive Iodide Uptake (RAIU) Assay for Sodium/Iodide Symporter (NIS) Inhibition, Stoker and Laws Labs (AID 2283897). An outline of the steps:
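ATP luminescence (Cell Titer Glo) measured viability, with loss of signal normalized to DMSO controls. Cells: hNIS-HEK293T-EPA, seeded 40 hours prior. Dosing: 0.001–100uM, 2 hours, room temperature, uptake buffer pH 7.4.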

The target of assay [11] is Ratio of Nucleoli Translocation and Cytoplasm, AR (gene 367) (UniProt P10275). As to the kind of experiment: UPITT_HCI_U2OS_AR_TIF2_Nucleoli_Cytoplasm_Ratio_Agonist: University of Pittsburgh U2OS Androgen Receptor-Transcriptional Intermediary Factor 2 (AR-TIF2) Agonism High Content Imaging Assay for Ratio of Nucleoli Translocation and Cytoplasm (AID 2284000).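 Also: hits raise the red nucleolar to cytoplasm ratio above vehicle.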 An outline of the steps: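 Compounds tested at 20 uM final in primary screen (0.2% DMSO) and 0.195-50 uM final in dose-response (0.5% DMSO). Imaging of human U2OS cells bearing RFP-AR and GFP-TIF2; endpoint is nucleoli/cytoplasm red signal ratio, positive direction relative to DMSO.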

Assay [12] in a line: CCTE_Padilla_ZF_Score.General: CCTE's 144 Hour Post-fertilization zebrafish Assay Score for General Malformation, Padilla Lab (AID 2284411; active = hit-call score of the fitted dose curve at least 0.9, where 1 is the maximum; inactive = score below 0.9). Summed up:
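Malformation, death and hatching were scored at 6 dpf by two blinded observers under a stereo microscope. Embryos were dosed singly from 6-8 hpf in sealed plates of 10% Hanks' at 26C and rinsed on 5 dpf; DMSO baseline.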

Assay [13] is described as follows: CCTE_Deisenroth_AIME_384WELL_CTox_Active: Cytotoxicity Assessment (CTOX) in CCTE's 384-well Estrogen Receptor Transactivation Assay with AIME metabolic competence (metabolism positive), Deisenroth Lab (AID 2284037).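 Also: chemicals first conditioned 2 h by alginate-bound induced rat liver S9 before cells; activity means signal loss indicating cell death.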 An outline of the steps: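 Cytotoxicity in VM7Luc4E2 breast cells, 24 hour, measured as protease-substrate fluorescence loss, after 2-hour metabolic conditioning with induced rat hepatic S9 in alginate microspheres. Concentrations 0.002 - 200 uM, 10 points, bidirectional fitting.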

Assay [14] in a line: CEETOX_H295R_11DCORT: CeeTox H295R High-throughput Steroidogenesis Assay for 11-Deoxycortisol (11DCORT) (AID 2283432; active = hit-call score of the fitted dose curve at least 0.9, where 1 is the maximum; inactive = score below 0.9). Particulars: actives raise or lower the signal. Summed up:
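Adrenal carcinoma line H295R, run per OECD 456 with minor changes, was forskolin-stimulated (10 uM, 48 h) before a 48 h chemical exposure at 0.1% DMSO. Secreted 11-deoxycortisol was quantified by HPLC-MS/MS.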

Assay [15] in a line: CEETOX_H295R_CORTIC: CeeTox H295R High-throughput Steroidogenesis Assay for Corticosterone (CORTIC) (AID 2283437; active = hit-call score of the fitted dose curve at least 0.9, where 1 is the maximum; inactive = score below 0.9). Particulars: actives raise or lower the signal. An outline of the steps: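 Medium corticosterone was quantified by tandem mass spectrometry following 48 hours of chemical exposure (0.1% DMSO) in human H295R cells previously stimulated 48 hours with 10 uM forskolin. Viability checked by MTT; chemicals diluted and retested when viability fell below 70%.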

A short description of assay [16]: CEETOX_H295R_CORTISOL: CeeTox H295R High-throughput Steroidogenesis Assay for Cortisol (AID 2283438; active = hit-call score of the fitted dose curve at least 0.9, where 1 is the maximum; inactive = score below 0.9;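 also: cortisol secreted into medium quantified by LC-MS/MS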). Particulars: actives raise or lower the signal. An outline of the steps:
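Steroidogenesis in H295R, per modified OECD 456: 48 h forskolin (10 uM), then 48 h exposure, 0.1% DMSO. Cortisol by extraction and tandem MS; viability by MTT (570/650 nm); cytotoxic chemicals diluted and re-tested.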

The nature of assay [17]: CEETOX_H295R_DOC: CeeTox H295R High-throughput Steroidogenesis Assay for DOC (AID 2283439; active = hit-call score of the fitted dose curve at least 0.9, where 1 is the maximum; inactive = score below 0.9). Particulars: actives raise or lower the signal. Summed up: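 H295R, fsk 10 uM ×48 h pre, cmpd ×48 h (0.1% DMSO). Media → MTBE extr. → LC-MS/MS, DOC. Bidirectional fit vs DMSO; MTT viability same wells, re-test diluted if <70%.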
The nature of assay [18]: CEETOX_H295R_PROG: CeeTox H295R High-throughput Steroidogenesis Assay for Progesterone (PROG) (AID 2283442; active = hit-call score of the fitted dose curve at least 0.9, where 1 is the maximum; inactive = score below 0.9;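 also: human H295R adrenal cells primed with 10 µM forskolin before dosing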). Particulars: actives raise or lower the signal. Summed up: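 Measured analyte is progesterone secreted by H295R cells at 48 h of chemical treatment, following 10 uM forskolin priming. Quantitation used HPLC-MS/MS against a 7-point standard curve; cytotoxicity was checked by MTT absorbance.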

Assay [19] has as its target rat Peripheral-type Benzodiazepine Receptor (PBR), Tspo (gene 24230) (UniProt P16257). As to the kind of experiment: NVS_MP_rPBR: NovaScreen (NVS) Membrane Protein Assay for rat Peripheral-type Benzodiazepine Receptor (PBR) (AID 2283335). An outline of the steps: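 Single-concentration duplicate screening at 25 uM preceded concentration-series retesting of actives. Binding of a specific radioligand to rat kidney membrane PBR was read by filtration radiodetection after 1 h, with plate-wise positive and negative controls.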

Assay [20] has as its target human Peripheral-type Benzodiazepine Receptor (PBR), TSPO (gene 706) (UniProt P30536). As to the kind of experiment: NVS_MP_hPBR: NovaScreen (NVS) Membrane Protein Assay for human Peripheral-type Benzodiazepine Receptor (PBR) (AID 2283331).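 Also: hits reduce radioligand binding relative to DMSO baseline.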 An outline of the steps:
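Cell-free binding to human colonic membrane preparations measured by filter-based scintillation counting after 1 h. Compounds first run at 25 uM in duplicate, then concentration series for actives; signal loss against DMSO baseline.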

Nucleoli Translocation, AR (gene 367), sequence (P10275 whole entry, looked up): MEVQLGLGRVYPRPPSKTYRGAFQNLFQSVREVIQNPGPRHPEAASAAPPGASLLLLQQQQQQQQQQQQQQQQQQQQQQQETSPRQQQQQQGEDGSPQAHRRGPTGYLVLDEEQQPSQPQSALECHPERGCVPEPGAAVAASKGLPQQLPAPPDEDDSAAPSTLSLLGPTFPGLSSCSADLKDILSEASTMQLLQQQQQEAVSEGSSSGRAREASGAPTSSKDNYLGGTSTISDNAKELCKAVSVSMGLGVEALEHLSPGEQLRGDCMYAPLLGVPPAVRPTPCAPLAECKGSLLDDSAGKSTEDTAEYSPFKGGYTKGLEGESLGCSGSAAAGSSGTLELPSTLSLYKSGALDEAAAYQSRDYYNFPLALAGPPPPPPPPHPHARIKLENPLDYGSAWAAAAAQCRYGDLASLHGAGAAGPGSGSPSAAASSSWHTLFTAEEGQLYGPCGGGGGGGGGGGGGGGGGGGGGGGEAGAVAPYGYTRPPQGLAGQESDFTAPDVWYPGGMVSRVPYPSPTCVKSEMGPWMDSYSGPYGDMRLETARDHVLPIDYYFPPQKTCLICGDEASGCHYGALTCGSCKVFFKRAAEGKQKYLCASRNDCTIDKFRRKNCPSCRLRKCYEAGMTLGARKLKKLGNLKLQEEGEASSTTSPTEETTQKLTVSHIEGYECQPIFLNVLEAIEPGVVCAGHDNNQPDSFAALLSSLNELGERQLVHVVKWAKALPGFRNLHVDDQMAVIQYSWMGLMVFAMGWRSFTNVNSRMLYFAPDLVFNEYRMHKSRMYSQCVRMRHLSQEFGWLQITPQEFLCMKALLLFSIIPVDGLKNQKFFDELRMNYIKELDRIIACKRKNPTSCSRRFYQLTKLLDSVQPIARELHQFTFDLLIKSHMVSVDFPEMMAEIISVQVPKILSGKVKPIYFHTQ
Luciferin 4-monooxygenase (Photinus pyralis), sequence (P08659 whole entry, looked up): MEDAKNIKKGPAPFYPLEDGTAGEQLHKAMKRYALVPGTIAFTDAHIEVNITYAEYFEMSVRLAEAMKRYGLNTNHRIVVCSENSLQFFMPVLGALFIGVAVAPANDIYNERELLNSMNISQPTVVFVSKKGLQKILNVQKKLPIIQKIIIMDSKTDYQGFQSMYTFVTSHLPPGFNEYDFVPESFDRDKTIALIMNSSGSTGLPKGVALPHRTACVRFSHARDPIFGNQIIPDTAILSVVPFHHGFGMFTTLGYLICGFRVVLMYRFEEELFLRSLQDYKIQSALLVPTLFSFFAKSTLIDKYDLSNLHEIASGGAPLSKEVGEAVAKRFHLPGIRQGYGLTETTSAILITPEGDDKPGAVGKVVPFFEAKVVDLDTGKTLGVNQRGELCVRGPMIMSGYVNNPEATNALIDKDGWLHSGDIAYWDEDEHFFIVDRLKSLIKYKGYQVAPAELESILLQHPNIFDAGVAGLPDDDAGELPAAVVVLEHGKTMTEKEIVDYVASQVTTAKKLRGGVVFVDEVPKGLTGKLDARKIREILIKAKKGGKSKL
Nuclear receptor subfamily 1 group I member 2 (Homo sapiens), sequence (O75469 whole entry, looked up): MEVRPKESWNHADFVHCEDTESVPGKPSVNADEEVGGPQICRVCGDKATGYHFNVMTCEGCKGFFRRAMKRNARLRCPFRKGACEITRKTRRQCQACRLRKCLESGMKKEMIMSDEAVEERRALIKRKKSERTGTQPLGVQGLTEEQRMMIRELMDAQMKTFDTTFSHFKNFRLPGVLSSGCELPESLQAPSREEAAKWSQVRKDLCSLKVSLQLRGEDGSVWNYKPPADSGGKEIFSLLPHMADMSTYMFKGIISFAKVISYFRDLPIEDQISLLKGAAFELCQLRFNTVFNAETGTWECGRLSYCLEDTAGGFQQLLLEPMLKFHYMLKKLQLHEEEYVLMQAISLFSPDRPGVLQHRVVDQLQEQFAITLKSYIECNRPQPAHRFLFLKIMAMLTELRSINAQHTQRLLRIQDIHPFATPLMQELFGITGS
Ratio of Nucleoli Translocation and Cytoplasm, AR (gene 367), sequence (P10275 whole entry, looked up): as the sequence (P10275 whole entry, looked up) above
human Phosphodiesterase 10 (PDE10), PDE10A (gene 10846), sequence (Q9Y233 whole entry, looked up): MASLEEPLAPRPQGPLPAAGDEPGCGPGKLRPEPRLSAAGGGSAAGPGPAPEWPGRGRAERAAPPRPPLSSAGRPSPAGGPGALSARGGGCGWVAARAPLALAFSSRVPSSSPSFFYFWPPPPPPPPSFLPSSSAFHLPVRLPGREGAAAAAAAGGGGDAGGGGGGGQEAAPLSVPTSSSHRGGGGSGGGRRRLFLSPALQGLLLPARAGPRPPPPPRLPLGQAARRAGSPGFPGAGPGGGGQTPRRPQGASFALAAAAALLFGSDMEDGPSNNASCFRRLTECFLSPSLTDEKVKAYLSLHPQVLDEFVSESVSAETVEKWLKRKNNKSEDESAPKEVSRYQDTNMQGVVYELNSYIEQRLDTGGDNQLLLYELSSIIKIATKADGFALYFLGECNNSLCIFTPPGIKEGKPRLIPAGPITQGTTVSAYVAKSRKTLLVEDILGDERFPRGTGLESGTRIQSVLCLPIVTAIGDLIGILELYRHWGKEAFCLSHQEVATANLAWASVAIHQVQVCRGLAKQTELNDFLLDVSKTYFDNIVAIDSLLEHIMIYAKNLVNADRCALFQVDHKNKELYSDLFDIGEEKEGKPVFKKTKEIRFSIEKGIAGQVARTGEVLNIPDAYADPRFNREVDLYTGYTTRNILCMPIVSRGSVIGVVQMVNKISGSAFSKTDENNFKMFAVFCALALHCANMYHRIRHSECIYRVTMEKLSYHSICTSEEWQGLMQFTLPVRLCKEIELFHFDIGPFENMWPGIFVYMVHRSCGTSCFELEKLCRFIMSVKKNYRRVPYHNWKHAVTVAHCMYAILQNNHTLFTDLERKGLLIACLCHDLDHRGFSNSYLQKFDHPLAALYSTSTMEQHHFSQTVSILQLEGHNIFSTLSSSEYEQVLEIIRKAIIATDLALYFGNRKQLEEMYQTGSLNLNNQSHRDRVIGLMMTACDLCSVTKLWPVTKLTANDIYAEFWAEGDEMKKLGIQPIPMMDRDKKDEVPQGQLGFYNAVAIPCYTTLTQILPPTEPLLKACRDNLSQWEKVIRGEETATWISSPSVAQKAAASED
human Ephrin type-A Receptor 1 (EphA1), EPHA1 (gene 2041), sequence (P21709 whole entry, looked up): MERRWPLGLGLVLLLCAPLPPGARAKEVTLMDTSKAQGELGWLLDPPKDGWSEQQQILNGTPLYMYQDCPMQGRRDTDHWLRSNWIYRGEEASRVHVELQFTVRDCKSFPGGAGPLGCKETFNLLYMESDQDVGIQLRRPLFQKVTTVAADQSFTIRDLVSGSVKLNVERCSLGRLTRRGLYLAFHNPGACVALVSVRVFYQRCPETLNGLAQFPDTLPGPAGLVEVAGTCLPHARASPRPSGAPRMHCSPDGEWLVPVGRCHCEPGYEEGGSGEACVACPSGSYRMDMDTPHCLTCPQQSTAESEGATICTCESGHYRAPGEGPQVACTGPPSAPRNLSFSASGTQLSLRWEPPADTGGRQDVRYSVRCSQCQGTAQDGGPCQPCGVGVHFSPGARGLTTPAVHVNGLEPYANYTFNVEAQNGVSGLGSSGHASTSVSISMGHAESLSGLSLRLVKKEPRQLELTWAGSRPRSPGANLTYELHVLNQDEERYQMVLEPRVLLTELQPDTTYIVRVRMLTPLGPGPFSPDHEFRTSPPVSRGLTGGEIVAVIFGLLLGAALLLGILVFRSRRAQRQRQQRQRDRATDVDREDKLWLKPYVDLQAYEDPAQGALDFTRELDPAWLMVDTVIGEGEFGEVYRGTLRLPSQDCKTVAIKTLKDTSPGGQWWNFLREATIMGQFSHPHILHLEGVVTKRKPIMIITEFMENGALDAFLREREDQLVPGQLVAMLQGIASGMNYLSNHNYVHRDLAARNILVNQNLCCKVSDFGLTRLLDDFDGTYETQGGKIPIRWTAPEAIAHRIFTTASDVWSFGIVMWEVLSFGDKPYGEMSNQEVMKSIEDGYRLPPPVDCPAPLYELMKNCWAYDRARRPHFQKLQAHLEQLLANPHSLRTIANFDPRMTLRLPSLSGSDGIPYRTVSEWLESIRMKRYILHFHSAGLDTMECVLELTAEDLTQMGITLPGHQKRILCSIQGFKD
human Peripheral-type Benzodiazepine Receptor (PBR), TSPO (gene 706), sequence (P30536 whole entry, looked up): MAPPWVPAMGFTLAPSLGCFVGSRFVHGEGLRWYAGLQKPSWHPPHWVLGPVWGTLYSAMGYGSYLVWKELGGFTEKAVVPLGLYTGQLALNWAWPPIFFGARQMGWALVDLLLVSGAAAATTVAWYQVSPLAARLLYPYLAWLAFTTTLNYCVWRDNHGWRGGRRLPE
rat Peripheral-type Benzodiazepine Receptor (PBR), Tspo (gene 24230), sequence (P16257 whole entry, looked up): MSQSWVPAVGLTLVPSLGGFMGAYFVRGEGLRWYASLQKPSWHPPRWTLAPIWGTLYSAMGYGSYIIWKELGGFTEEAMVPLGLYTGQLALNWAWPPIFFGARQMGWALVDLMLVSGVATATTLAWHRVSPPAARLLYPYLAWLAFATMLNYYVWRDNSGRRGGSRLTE

The AC50 is the concentration at which the activity in the assay is half-maximal. On to `COc1cc(OC)nc(Oc2cccc(Oc3nc(OC)cc(OC)n3)c2C(=O)O)n1`, for which, in assay [1], the AC50 is 34.9 µM (active). For the same molecule, the result in [2], in assay [3] and in [4] was inactive.

Take `[CH3][Sn]([CH3])([Cl])[Cl]`: in [5], the outcome was inactive.

Regarding `Cc1ncc(C[n+]2csc(CCO)c2C)c(N)n1`, the call in assay [6] and in [7] was inactive.

As for `CC(=O)c1cc2c(cc1C)C(C)(C)C(C)CC2(C)C` (configuration not stated), the result in assay [8], in assay [9] and in [10] was inactive.

In the case of `C=COCCCl`, the call in [4], in assay [11] and in assay [12] was inactive.

For `CN(C)N`, the molecule was classed as inactive in assay [4] and in assay [11].

On to `Nc1ccccc1`, for which the AC50 in assay [1] was 0.759 µM (active). Besides, the call in [2], in [3] and in assay [13] was inactive.

With `O=P(O)(Oc1ccccc1)Oc1ccccc1`, the result in assay [9] and in assay [10] was inactive.

`C=CC(=O)OCCO`: the result in assay [14], in assay [8], in assay [15], in assay [16] and in [17] was inactive. Further, the AC50 in [18] is 5.27 µM (active).

With `CC(C)(C)C(=O)CCl`, the call in assay [6] was inactive.

Turning to `S=c1[nH]c2ccccc2[nH]1`, the outcome in assay [7] and in assay [2] was inactive. Also, the half-maximal activity concentration (AC50) is 0.0688 µM (active) in assay [1] and 2.02 µM (active) in assay [3].

For the molecule `CCC(=O)c1ccc(Cl)cc1`, the outcome in assay [5] was inactive.

On to `O=S(=O)(O)OOS(=O)(=O)O`, for which the outcome in assay [13] was inactive.

As for `CCCOC(=O)c1ccccc1C(=O)OCCC`, the result in assay [19] and in [12] was inactive.

For the molecule `Oc1ccc(Cl)cc1`, the concentration at half-maximal activity (AC50) in [20] was 12.3 µM (active). Besides, the molecule was called inactive in assay [5].

In the case of `CCOC(=O)COc1ccc(Cl)cc1Cl`, in [5], the molecule was classed as inactive.

Consider `CCOC(=O)NC(=S)Nc1ccccc1NC(=S)NC(=O)OCC`, for which the AC50 was 6.55 µM (active) in [5] and 16 µM (active) in assay [1]. Besides, in assay [3], the molecule was classed as inactive.

The values above are taken from PubChem BioAssay (EPA / NIEHS).
